Sampled rows, rich in hits. Any-hit rate of the full collection: about 4%.
Anthrax LF prot = Bacillus anthracis LF protease inhibitors, primary screen, biochemical, multiplex microsphere, MLPCN library. Lethal factor (Bacillus anthracis), P15917. multiplex microsphere protease cleavage assay. inhibition, % at 10 µM. 0.12% of 360,000 active; also: plate controls were buffer without enzyme for full effect and enzyme alone for no effect
BoNT F protease = BoNT/F light chain protease inhibitors, primary screen, biochemical, flow cytometry, MLPCN library; Botulinum neurotoxin type F light chain protease (Clostridium botulinum); Multiplex microsphere protease cleavage assay; inhibition, % at 10 µM; 0.22% of 360,000 active; AID 588497, 2011; in the data active = inhibition above about 35%, passing the limit was not always enough; inconclusive = no clear call, values can overlap the other calls; also: plate controls were buffer without enzyme for full effect and enzyme alone for no effect
BoNT A protease = BoNT/A light chain protease inhibitors, primary screen, biochemical, flow cytometry, MLPCN library; multiplex microsphere protease substrate cleavage; inhibition, % at 10 µM; 0.17% of 360,000 active; AID 588499, 2011; also: plate controls were buffer without enzyme for full effect and enzyme alone for no effect
DUSP3 inh = VHR1 phosphatase inhibitors, primary screen, biochemical, absorbance, uHTS; Dual specificity protein phosphatase 3 (Homo sapiens), P51452; recombinant VHR phosphatase, pNPP absorbance; inhibition, % at 13.3 µM; 0.52% of 290,000 active; AID 1654, 2009; in the data active = inhibition above about 50%
Target sequence (P51452 whole entry, looked up): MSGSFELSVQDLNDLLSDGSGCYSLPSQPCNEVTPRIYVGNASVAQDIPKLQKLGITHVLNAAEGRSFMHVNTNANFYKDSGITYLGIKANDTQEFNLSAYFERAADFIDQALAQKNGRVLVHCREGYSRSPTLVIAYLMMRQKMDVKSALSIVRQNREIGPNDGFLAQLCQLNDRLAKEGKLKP
Bead autofluor = compound fluorescence in toxin protease inhibitor counterscreen; AID 624483; fluorescence intensity (no concentration beside the values); compound autofluorescence counterscreen, microsphere flow cytometry; active compounds read high; 3.1% of 360,000 active; in the data active = fluorescence intensity above about 16000; inconclusive = no clear call, values can overlap the other calls
MazF activator = activators of E. coli MazEF toxin-antitoxin RNase, primary screen, biochemical, fluorescence, uHTS. Endoribonuclease toxin MazF (Escherichia coli (strain K12)), P0AE70. FAM/BHQ RNA-DNA oligo cleavage fluorescence, 5 h. activation, % at 20 µM. 0.32% of 350,000 active; in the data active = activation above about 50%
Target sequence (P0AE70 whole entry, looked up): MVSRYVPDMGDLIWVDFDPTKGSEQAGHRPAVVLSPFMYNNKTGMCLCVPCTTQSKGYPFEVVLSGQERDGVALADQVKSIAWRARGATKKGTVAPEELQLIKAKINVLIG
* = called active by the depositor; u = inconclusive; x = not tested or not shown. Rule as the data show it, unless noted: active = inhibition above about 30%; inconclusive = no clear call, values can overlap the other calls; inactive = below that.

SMILES | Anthrax LF prot | BoNT F protease | BoNT A protease | DUSP3 inh | Bead autofluor | MazF activator
Cc1cc2nnc(SCC(=O)N3C(C)CCCC3C)n2c(N)n1 (stereo not given) | -7 | -2 | u | 7 | 22651* | 0
c1coc(Cn2nnnc2CN2CCN(C3CCCC3)CC2)c1 | 1 | -8 | 0 | 12 | 2894 | 102*
COc1ccc(Cl)cc1NC(=O)CN(C)CC(=O)Nc1ccc(S(N)(=O)=O)cc1 | -1 | -3 | 0 | 53* | 4901 | 1
CC(=O)C1=C(O)C(=O)N(CCN(C)C)C1c1ccc(Cl)cc1 (stereo not given) | -2 | -4 | -3 | 15 | 20540* | 4
CCc1c(C)sc(NC(=O)Cn2nc(C)c([N+](=O)[O-])c2C)c1C(N)=O | -4 | -3 | 0 | 53* | 2390 | 2
Cc1ccc(C(=O)OCc2nnc(-c3ccccc3)o2)cc1S(=O)(=O)N1CCOCC1 | -1 | 4 | 2 | x | 5215 | -3
COC(CN(C)C(=O)C1CCC(CNS(=O)(=O)c2ccc(C)cc2)CC1)OC (stereo not given) | -6 | -2 | -1 | -9 | 3708 | 9
COc1ccccc1N(CC(=O)Nc1ccc(S(=O)(=O)N2CCCCC2)cc1)S(C)(=O)=O | -2 | -4 | u | 14 | 22900* | -1
Cc1ccc(C(=O)CSc2n[nH]c(-c3ccco3)n2)cc1C | -2 | -3 | -2 | -4 | 17185* | 4
COc1ccccc1OCCCCN1CCCCC1 | x | x | x | 51* | x | 7
COc1cc(CNc2ncn[nH]2)cc(Br)c1OC | -2 | 0 | u | 22 | 23846* | 3
CCOC(=O)c1cccc(NC(=O)CSc2nc3ccccc3c(=O)n2CCOC)c1 | -2 | -1 | u | 36 | 22521* | -12
Cc1ccc(NC(=O)c2cc(=O)c3ccccc3o2)cc1 | -9 | 4 | 3 | -11 | 21364* | 20
CCSc1nnc(NC(=O)C2(C)Cc3ccccc3C(=O)O2)s1 (stereo not given) | -12 | 6 | 5 | 6 | 17590* | -7
CCOC(=O)CSc1nc2ccsc2c(=O)n1C1CCN(C(=O)OCC)CC1 | -4 | 0 | 0 | 34 | 8035 | -1
CCN(CC)CCn1c2c(c(SCC(=O)Nc3ccc4c(c3)OCCO4)nc1=O)CCC2 | u | -2 | 0 | x | 6659 | 2
NC(=O)c1ccccc1NC(=O)COc1ccc(Cl)cc1 | 6 | 2 | 0 | 11 | 4100 | 13
CSc1ccccc1N1CCN(C(=O)Nc2ccc3c(c2)NC(=O)CO3)CC1 | -9 | 0 | u | 16 | 21233* | 5
Cc1ccc2c(c1)N(CC(=O)N1CCCCCC1)C(=O)C(C)O2 (stereo not given) | -2 | -20 | 1 | 2 | 3871 | -1
COc1cccc(-c2cc(C(=O)N3CCN(c4ncccn4)CC3)c3ccccc3n2)c1 | 2 | -1 | 0 | 1 | 3136 | -6
N#CCn1c(Cc2ccccc2)nc2ccccc2c1=O | -13 | u | 3 | 17 | 3748 | 3
COc1ccc(OC)c(N2C(=O)C(Cl)=C(N3CCOCC3)C2=O)c1 | -2 | 1 | 0 | -8 | 11439 | 8
COc1ccc(N(C(=O)c2ccn[nH]2)C(C(=O)NC2CCCC2)c2ccc(F)cc2)cc1 (stereo not given) | 0 | -13 | 1 | 26 | 4014 | 3
Cc1ccc(C(=O)NN2CCOCC2)cc1 | 1 | 0 | u | 20 | 19445* | -2
COC(=O)c1ccc(CNC(=O)CCC(=O)N2CCOCC2)cc1 | -1 | -12 | 1 | x | 3987 | -9
SMILES | Anthrax LF prot | BoNT F protease | BoNT A protease | DUSP3 inh | Bead autofluor | MazF activator
COc1ccccc1-n1cnc2cc(NCc3cccs3)ccc21 | -8 | 4 | 1 | 33 | 2305 | -2
CCOc1ccc(N2C(=O)CCC2=O)cc1 | -9 | -3 | 0 | -2 | 9791 | -1
CCC(=O)NNc1nc2c(Cl)cccc2s1 | 3 | 1 | 0 | 26 | 4239 | 2
O=C(Nc1cccc(OC(F)(F)F)c1)c1ccc(Br)o1 | -3 | -2 | -2 | 6 | 16998* | 6
Cc1cccc(NC(=S)NCc2ccc3c(c2)cc(C)n3C)c1C | -74 | -125 | 47* | 5 | 2076 | 12
O/N=C/c1ccc2ccccc2n1 | -10 | 41* | -2 | -9 | 3713 | -6
COc1nc(C)ccc1-c1noc(-c2ccco2)n1 | -6 | 0 | 0 | -6 | 20448* | 9
CCCCSC1=NN1c1nc(N)nc(C)c1CC | -2 | 7 | 3 | 30 | 22245* | 6
CCOc1cc(C(=O)OCc2cc(=O)n3c(C)csc3n2)ccc1OC | 2 | 4 | 4 | x | 5026 | 1
O=C(Cc1ccccc1)Nn1c(O)c(/C=C2\C=Nc3ccccc32)sc1=S | 25 | 16 | 23 | 3 | 2741 | -23
CN(c1ccc(C(=O)NCC2CCCO2)cc1)S(=O)(=O)c1ccc(Cl)cc1 (stereo not given) | 5 | 1 | 0 | x | 3882 | 9
CCOC(=O)c1c(-c2cccs2)csc1NC(=O)CN(CC)CC | -6 | -1 | -2 | 1 | 22950* | -8
CN1CCN(CCCNC(=O)c2nnc(Cc3c(F)cccc3Cl)o2)CC1 | -9 | 9 | 10 | 24 | 18850* | -7
O=C(c1ccco1)C12CN3CN(CN(C3)C1)C2 | -4 | 2 | 4 | 9 | 21201* | 8
CCOc1ccccc1OCCCC(=O)Nc1cc(S(=O)(=O)N2CCCCC2)ccc1C | 1 | -5 | 0 | x | 4090 | 6
CCOC(=O)Cn1c(=NC(=O)c2ccc([N+](=O)[O-])s2)sc2ccccc21 | 1 | 0 | 1 | 0 | 2362 | 276*
COc1cccc(C2CC(C(F)(F)F)n3ncc(C(=O)NCc4ccco4)c3N2)c1 (stereo not given) | -8 | 5 | 0 | -8 | 3141 | -8
CN1CCc2c(sc(N)c2C(=O)O)C1 | -4 | -3 | 3 | 20 | 3274 | 14
O=C(NCCCN1CCOCC1)c1cc(-c2ccc(F)cc2)on1 | 2 | 9 | 6 | 4 | 18525* | 6
CCN(CC(=O)Nc1ccc(C(=O)OC)cc1)C1CCCCC1 | -2 | 0 | -1 | 30 | 5665 | 157*
COc1ccc(Cl)cc1CN1CCOCC1 | -7 | u | -4 | 16 | 3476 | -8

High-throughput results (PubChem BioAssay)
